Bioassay records as filed in PubChem.
Only some compounds are listed: those with a hit (about 2.8% of all), similar ones and a draw of the others.
RGS4 inh: inhibitors of human regulator of G protein signaling 4; P49798; Transcreener GDP fluorescence polarization, RGS4-accelerated GTP hydrolysis; Potency, µM (doses to about 114 µM), most hits filed as inhibitors; 390,000 compounds, 0.039% hits; AID 504845; active = well fitted inhibition curve with a large enough effect; inconclusive = small, poorly fitted or top-dose-only effect; inactive = no such curve, though single readings can be large or run the other way; note: nearly all actives have a fitted effect of over 75% in size
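MLSMR compounds (23 nl, pin-transferred) preincubated 10 min at room temperature with a 500nM (2x) first reagent, then RGS4 at 900nM (2x) plus Transcreener GDP mix added; fluorescence polarization (620/688 nm) read before and after 90 min at 30 °C.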
LDHA block: inhibitors of human lactate dehydrogenase A | 480,000 compounds, 0.15% hits | P00338 | purified LDHA, NADH/diaphorase-resazurin fluorescence; hits give low values | AID 1347041 | activity change, % (values are at about 110 or 230 µM); in the data active = activity change below about -30%; inconclusive = mostly about -25% to -30%
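Human LDH5 (2 nM) was incubated with 0.06 mM NADH and 0.2 mM pyruvate for 5 min at room temperature in Tris pH 7.4. Remaining NADH was coupled through diaphorase/resazurin, and resorufin fluorescence was read at 0 and 20 min.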
DRD3 agonist: agonists of human D3 dopamine receptor. max activation, %. 410,000 compounds, 0.58% hits. D3R DiscoveRx beta-arrestin cells, luminescence, 90 min; in the data active = max activation above about 30%
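Agonist mode: compounds and dopamine controls were applied to plated cells for 90 min at 37 degrees C after an overnight attachment at 1500 cells/well. Luminescent read-out followed 30 - 60 minutes at room temperature with DiscoveRx detection reagent.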
D3 antag: D3 dopamine receptor (human) antagonism; P35462; D3R cells, DiscoveRx beta-arrestin luminescence, antagonist mode; hits give low values; max response, negative = inhibition, %; 360,000 compounds, 2.5% hits; AID 652054; in the data active = max response below about -50%; inconclusive = no clear call, values can overlap the other calls
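Cells expressing the human receptor were seeded at 1500 cells/well, incubated overnight at 37 degrees C in 5% CO2, then exposed to library compounds with dopamine controls for 90 minutes at 37 degrees C before luminescent detection.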
PI4K2A block: PI4K2A (human) kinase inhibition; Q9BTU6; 420,000 compounds, 0.13% hits; purified PI4K2A, ADP-Glo luminescence, 1 h; hits give low values; activity change, negative = inhibition, % at 76.9 µM; in the data active = activity change below about -50%; inconclusive = mostly about -30% to -49%
Target sequence (Q9BTU6 whole entry, looked up): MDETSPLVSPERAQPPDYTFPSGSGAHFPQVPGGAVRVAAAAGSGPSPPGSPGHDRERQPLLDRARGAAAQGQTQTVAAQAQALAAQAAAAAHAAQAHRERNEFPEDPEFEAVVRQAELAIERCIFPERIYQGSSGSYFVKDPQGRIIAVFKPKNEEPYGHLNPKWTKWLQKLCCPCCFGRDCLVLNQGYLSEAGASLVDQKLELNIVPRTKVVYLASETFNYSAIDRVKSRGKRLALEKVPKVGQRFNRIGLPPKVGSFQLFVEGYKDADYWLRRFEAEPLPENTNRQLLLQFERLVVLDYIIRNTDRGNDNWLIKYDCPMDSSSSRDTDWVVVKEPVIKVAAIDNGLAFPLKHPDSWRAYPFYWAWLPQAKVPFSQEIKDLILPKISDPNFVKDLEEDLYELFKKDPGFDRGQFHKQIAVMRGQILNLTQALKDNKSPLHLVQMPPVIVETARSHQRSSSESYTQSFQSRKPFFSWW
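Compounds are screened against recombinant PI4K2A using PI as substrate and ATP, the latter dispensed at 300 microM. Reactions run one hour at ambient temperature before ADP-Glo detection; full inhibition defined by wells lacking enzyme.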
pAkt inh: inhibitors of Akt phosphorylation; activity change, % for hits at 50 µM; 360,000 compounds, 0.32% hits; Neuro2A IGF-stimulated pAkt S473 HTRF, 20 min; hits give low values; in the data active = activity change below about -80%; inconclusive = mostly about -51% to -80%
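Single-point screen (50 µM final compound) in Neuro2A cells stimulated 20 min with 6 nM IGF at 37 deg C. After lysis, Ser473-phosphorylated Akt read by HTRF (ex 330 nm, em 615/665 nm) as the 665/615 ratio.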
Large screens that a line does not name were inactive.

Cc1ccc(O)c(N=CC2=C(O)c3ccccc3C2=O)c1	RGS4 inh inconclusive, D3 antag -53.6
CC(O)(c1cccnc1)c1nc(-c2cccc(C(F)(F)F)c2)cs1 (configuration not stated)	DRD3 agonist 37.6 (no result: RGS4 inh)
C=CC[C@@H]1Cc2c(N)cccc2[C@@H](CC=C)N1	none (no result: RGS4 inh, DRD3 agonist, D3 antag, PI4K2A block, pAkt inh)
CCOC(=O)C1CCN(Cc2ccc(N(C)C)cc2)CC1	D3 antag -51
CCOc1ccc(N/C=C/C(=O)c2ccc(C)cc2)cc1	none (no result: RGS4 inh, DRD3 agonist, D3 antag, PI4K2A block, pAkt inh)
O=C(Nc1cccc2ccccc12)c1ccc([N+](=O)[O-])o1	none
Oc1ccc(N2CCN(Cc3cc4c(cc3Br)OCCO4)CC2)cc1	RGS4 inh inconclusive, D3 antag -86
Cc1ccc2c(c1)C(C)CC(C)(C)N2C(=O)CN1CCN(C)CC1 (configuration not stated)	LDHA block -40, D3 antag -93
Cc1ccc(CCC(=O)O)cc1Cl	none (no result: RGS4 inh, DRD3 agonist, D3 antag, PI4K2A block, pAkt inh)
CN(C)c1ccc(/C=C(\C#N)c2nc3ccccc3c(=O)[nH]2)cc1	none (no result: D3 antag, pAkt inh)
CC(=O)N1CCN(C(=O)c2[nH]c(C(F)(F)F)nc2-c2ccccc2)CC1	none (no result: RGS4 inh)
Cc1cccc(C(=O)CC(=O)c2cc(Cl)ccc2O)c1	D3 antag -78.6
Cc1ccc(S(=O)(=O)N(C)Cc2ccc(C(=O)N/N=C/c3ccc(OC(F)F)cc3OC(F)F)cc2)cc1	none
CN1CCN(c2nc(-c3ccc(Cl)cc3)nc3ccccc23)CC1	D3 antag -61
Nc1nccnc1C(=O)NCc1csc(Br)c1	none (no result: RGS4 inh, DRD3 agonist, D3 antag, PI4K2A block, pAkt inh)
O=C(C[n+]1ccc2ccccc2c1)Nc1cc(C(F)(F)F)ccc1Cl	D3 antag -68.0
Cc1ccc(C(C)NC(=O)C23CC4CC(CC(C4)C2)C3)cc1 (configuration not stated)	none
CC(C)Oc1ccc(C(=O)Nc2ccc(Oc3ccc(Cl)cc3)cc2)cc1	none (no result: RGS4 inh, DRD3 agonist, D3 antag, PI4K2A block, pAkt inh)
COC(=O)C1(NC(=O)COc2ccc(Cl)cc2Cl)CCCCC1	none (no result: RGS4 inh, DRD3 agonist, D3 antag, PI4K2A block, pAkt inh)
CCOC(=O)c1oc2ccc(S(=O)(=O)Nc3ccc4c(c3)n(C)c(=O)n4C)cc2c1C	DRD3 agonist 32
FC(F)(F)c1cc(-c2ccccn2)nc2c(-c3ccc(Cl)cc3)cnn12	none (no result: RGS4 inh, DRD3 agonist, D3 antag, PI4K2A block, pAkt inh)
O=C(Nc1oc2ccccc2c(=O)c1-c1cccc(Cl)c1)c1cccs1	none (no result: RGS4 inh, DRD3 agonist, D3 antag, PI4K2A block, pAkt inh)
O=C(c1ccc(Br)s1)N1CCN(C/C=C/c2ccccc2)CC1	D3 antag -75
CCOc1ccc(NC(=S)N2CCCN(Cc3cccc(Cl)c3)C2)cc1	D3 antag -74
COc1ccccc1-c1nnc(NC(=O)c2ccc(S(=O)(=O)N3CCOCC3)cc2)o1	none
CCCCC1CCNC1 (configuration not stated)	none (no result: RGS4 inh, DRD3 agonist, D3 antag, PI4K2A block, pAkt inh)
COc1ccc(C2CC(=O)Oc3c(C(CCN4CCN(c5ccccc5)CC4)c4ccc(N(C)C)cc4)c(OC)cc(OC)c32)cc1 (configuration not stated)	D3 antag -84
CC(C)Cc1nc(S(=O)(=O)c2ccc(Cl)cc2)c(N2CCOCC2)o1	D3 antag -54
CC(O)(c1ccccc1)c1nc(-c2cc3ccccc3o2)cs1 (configuration not stated)	D3 antag -58.0 (no result: RGS4 inh)
CCOC(=O)CCN(C(=O)CCc1c(C)c2ccc(OC)cc2oc1=O)C1CC1	none (no result: RGS4 inh, DRD3 agonist, D3 antag, PI4K2A block, pAkt inh)
Cc1cc(NS(=O)(=O)c2ccccc2)c([N+](=O)[O-])cc1C	D3 antag -52.4
O=S(=O)(c1ccc(F)cc1)N1CCN(Cc2cc3c(cc2Br)OCCO3)CC1	none
Oc1ccc(C[C@H]2CN([C@@H](Cc3ccc(O)cc3)CN3CCC[C@@H]3CN3C(=S)NC[C@@H]3Cc3ccccc3)C(=S)N2CCc2ccccc2)cc1	D3 antag -53 (no result: RGS4 inh)
Cc1ccc(C(C)C)c(OCCNC(=O)c2cncc(Br)c2)c1	D3 antag -52
CC(O)(c1ccc(F)c(F)c1)c1nc(-c2cnc3ccccc3c2)cs1 (configuration not stated)	none (no result: RGS4 inh)
Cc1ccsc1C(=O)N1CCC1(C)C(=O)NS(=O)(=O)c1ccccc1 (configuration not stated)	none (no result: RGS4 inh)
O=c1c2c(-c3ccco3)csc2nc(SCc2cn3cccnc3n2)n1-c1ccccc1	PI4K2A block -58
